PubChem BioAssay (NCATS)
Several values for one entry are separate records, joined by “and”; a condition that tells them apart may be missing. Equal values may be shown once. Records with an inconclusive call do not appear. Values without a mark were called inactive. Activity calls are given as the source filed them. Calls come from the whole dose curve; as a rule, active = well fitted curve in the direction sought with a large enough effect; inconclusive = small, poorly fitted or top-dose-only effect, or another doubt; inactive = no such curve, though single readings can be large; an effect the other way counts as inactive or inconclusive.

Key:
[1] = Viability qHTS for spleen associated tyrosine kinase inhibitor (SYKi) naive MV4-11 cells (AID 1963823); note: nearly all actives have a fitted effect of over 40% in size
Outline: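 Luminescence from CellTiter-Glo, developed 10 min at room temperature, gave viability of MV4-11 cells never exposed to SYK inhibitor. Cells (500/well) had been incubated with compounds for 72 hr under standard culture conditions.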

[2] = Viability qHTS for spleen associated tyrosine kinase inhibitor (SYKi) drug resistant MV4-11 cells (AID 1963824); note: nearly all actives have a fitted effect of over 35% in size
Outline: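 SYK-inhibitor-resistant MV4-11 AML cells were seeded at 500 per well onto compound and cultured 72 hours (37 °C, 5% CO2). CellTiter-Glo was then added, and after 10 min at room temperature, luminescence gave viability.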

[3] = Cellular viability qHTS for adrenocortical cancer (ACC) cell line NCI-H295R (AID 1963990); note: nearly all actives have a fitted effect of over 60% in size
Outline: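 IC50 and maximal efficacy derive from four-parameter logistic modelling of titration curves, with reads scaled between DMSO-only wells (0%) and doxorubicin hydrochloride (100% inhibition). Compounds spanned up to 46 uM over 48 h.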
Potency is the fitted concentration of half-maximal effect.

Compound	Potency [1]	Potency [2]	Potency [3]
O=c1[nH]sc2cc(Cl)ccc12	inactive	inactive	3.26 µM (active)
CCN(C(=O)c1ccccc1OC)c1cc2c(cc1N1CCNC[C@H]1C)n(C)c(=O)n2C	inactive	inactive	inactive
NC(=O)/C(=C/n1cnc(-c2cc(C(F)(F)F)cc(C(F)(F)F)c2)n1)c1cncnc1	0.132 µM (active)	0.235 µM (active)	3.16 µM (active)
Cc1onc(-c2c(Cl)cccc2Cl)c1C(=O)Cl	inactive	inactive	inactive
COC(=O)Nc1ccc(-c2nc(N3CCOCC3)c3cnn(C4CCN(C(=O)OC)CC4)c3n2)cc1	0.662 µM (active)	1.05 µM (active)	2.51 µM (active)
CC(=O)OCC(=O)[C@@]1(O)[C@H](OC(C)=O)C[C@H]2[C@@H]3CCC4=CC(=O)C=C[C@]4(C)[C@@]3(F)[C@@H](O)C[C@@]21C	inactive	inactive	inactive
Oc1ccccc1	inactive	inactive	inactive
CC[N+](CC)(CC)CCOc1ccc(/C=C/c2ccccc2)cc1	inactive	inactive	inactive
CN[C@@H]1[C@H](O)[C@H](NC)[C@H]2O[C@@]3(O)C(=O)C[C@@H](C)O[C@H]3O[C@@H]2[C@H]1O	inactive	inactive	inactive
O=C1Nc2ccc(I)cc2/C1=C/c1cc(Br)c(O)c(Br)c1	18.6 µM (active)	14.8 µM (active)	inactive
C=CC(=O)N1CC(N2CCN(C(=O)CNc3cc(C4(C)CC4)c(Cl)cc3O)CC2)C1	18.6 µM (active)	16.6 µM (active)	15.8 µM (active)
C[C@H](NC(=O)/C(C#N)=C/c1cccc(Br)n1)c1ccccc1	3.72 µM (active)	2.95 µM (active)	28.2 µM (active)
CCNC(=O)Nc1ccc(-c2nc3c(c(N4CCOC[C@@H]4C)n2)CCN(C2COC2)C3)cc1	0.934 µM (active)	1.86 µM (active)	3.55 µM (active)
Cc1ccc(-c2ccc3c(ccc4sc5c(c43)NC[C@@H](C)NC5=O)n2)cn1	2.59 µM (active)	2.91 µM (active)	28.2 µM (active)
Cn1cc(-c2ccc(-c3cncc(Cl)c3N3CCC4(CCNC4=O)CC3)cc2)cn1	5.25 µM (active)	1.48 µM (active)	inactive
OCCN1CCN(CC/C=C2/c3ccccc3Sc3ccc(C(F)(F)F)cc32)CC1	21.1 µM (active)	21.1 µM (active)	16.4 µM (active)
CCCS(=O)(=O)c1nc(NC2CC2)cc(-c2ccc3c(ccn3C3CC(C)(C)NC(C)(C)C3)c2)n1	1.75 µM (active)	1.11 µM (active)	2.18 µM (active)

Compound	Potency [1]	Potency [2]	Potency [3]
Cc1[nH]c(/C=C2\C(=O)Nc3ccc(F)cc32)c(C)c1C(=O)NCCN1CCCC1	51.7 nM (active) and 14.4 nM (active)	73.1 nM (active) and 32.3 nM (active)	10.1 µM (active)
CC(=O)N1c2ccc(-c3ccc(C(=O)O)cc3)cc2[C@H](Nc2ccc(Cl)cc2)C[C@@H]1C	0.0525 µM (active)	0.059 µM (active)	3.98 µM (active)
C=C1C[C@@]2(O)O[C@@]3(C[C@H]2C(C)C)[C@@H](C)CC[C@@H]13	inactive	inactive	inactive
N#C/C(=C(/N)Sc1ccc(N)cc1)c1ccccc1C(F)(F)F	10.5 µM (active)	7.42 µM (active)	inactive
Oc1ccc(/C=C/c2cc(O)cc(O)c2)cc1	16.6 µM (active)	18.6 µM (active)	inactive
COc1cc2c(cc1OC)-c1cc(=Nc3c(C)cc(C)cc3C)n(C)c(=O)n1CC2	9.44 µM (active)	10.6 µM (active)	20.6 µM (active)
Cc1ccccc1C(=O)Nc1ccc(C(=O)N2CCCC(N(C)C)c3ccccc32)cc1 (centres undefined)	5.96 µM (active) and 2.91 µM (active)	4.73 µM (active) and 4.61 µM (active)	1.64 µM (active)
O=C(/C=C/c1ccc2ccc(C(F)(F)F)cc2n1)c1ccncc1	0.934 µM (active)	0.934 µM (active)	4.47 µM (active)
O=C([O-])C[O-].[Pt+2]	inactive	inactive	inactive
O=C(NOCCO)c1ccc2cncn2c1Nc1ccc(I)cc1F	2.06 µM (active)	0.105 µM (active)	inactive
C#Cc1cccc(Nc2ncnc3cc(OCCOC)c(OCCOC)cc23)c1	3.76 µM (active) and 1.86 µM (active)	6.68 µM (active) and 2.31 µM (active)	6.51 µM (active)
Cc1ccc(-n2c(C)cc(-c3nnc4n3CCCCC4)c2C)cc1	8.33 µM (active)	8.33 µM (active)	inactive
C=CC(=O)N1CCC(Oc2cc3c(Nc4ccc(Cl)c(Cl)c4F)ncnc3cc2OC)CC1	1.03 µM (active)	4.68 µM (active)	25.1 µM (active)
CN(C)c1cc(NC(=O)CNC(C)(C)C)c(O)c2c1C[C@H]1C[C@H]3[C@H](N(C)C)C(=O)C(C(N)=O)=C(O)[C@]3(O)C(=O)C1=C2O	inactive	inactive	inactive
CCCCCCCCCCCC[N+](C)(C)Cc1ccccc1	6.68 µM (active)	9.44 µM (active)	29.1 µM (active)
CN1CCCN(C(c2ccccc2)c2ccc(Cl)cc2)CC1 (centres undefined)	21.1 µM (active)	16.8 µM (active)	23.1 µM (active)
